Assay outcomes from PubChem.
TRPML1 ag – agonists of human TRPML1 channel | activation, % (test concentration not listed) | TRPML1-expressing cells, Ca2+ dye fluorescence, FDSS | 410,000 compounds, 0.12% hits; in the data active means activation above about 50%; inconclusive means mostly about 30% to 49%; further: 0% is about no effect
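Tetracycline-induced TRPML1-DL cells are seeded and incubated overnight before loading with a no-wash Ca2+ dye and quencher. Agonist activity is taken from the 110 s fluorescence read following compound pin-transfer on an FDSS, before EC80 54-4 challenge.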
TSG101-PTAP inh – blocks PTAP/TSG101 interaction to inhibit HIV-1 budding; Q99816; Fluorescence polarization, FITC-PTAP peptide / Tsg101 binding; Potency, µM (series often up to 115 µM), for the others: at the top dose activity change, negative = inhibition, usual class: inhibitors; 340,000 tested, under 10 active; AID 493005; active means well fitted inhibition curve with a large enough effect in the main read-out, with a control signal flat, not every such curve was filed as active; inconclusive means small, poorly fitted or top-dose-only effect, or effect the other way, or a change in a side signal; inactive means no such curve, though single readings can be large or run the other way; further: potency means the concentration at half of the fitted maximal effect; % of control where 0% means no effect
Target sequence (Q99816 whole entry, looked up): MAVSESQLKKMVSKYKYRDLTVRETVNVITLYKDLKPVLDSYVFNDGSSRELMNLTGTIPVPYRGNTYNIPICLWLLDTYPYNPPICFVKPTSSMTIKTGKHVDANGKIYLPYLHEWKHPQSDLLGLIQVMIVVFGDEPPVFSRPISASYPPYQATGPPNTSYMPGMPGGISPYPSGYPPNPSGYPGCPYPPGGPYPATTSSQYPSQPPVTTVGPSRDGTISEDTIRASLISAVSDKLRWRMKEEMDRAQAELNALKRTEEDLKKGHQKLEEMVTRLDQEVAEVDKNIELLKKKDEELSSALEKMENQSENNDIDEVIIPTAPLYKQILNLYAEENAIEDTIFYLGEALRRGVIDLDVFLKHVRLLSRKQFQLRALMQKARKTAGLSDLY
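Compounds were pin-transferred onto Tsg101 binding domain (10 uM final) in HEPES pH 7.5 buffer, then FITC-PTAP peptide was added at 50 nM final. After 20 min at RT, polarization reported peptide displacement across a qHTS concentration series.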
Glioma ERSR ind – inducers of ER stress response in human glioma cells; U87-MG GRP78 promoter luciferase reporter, 16 h; Potency, µM, inactives show top-dose activation, actives largely listed as activators; 420,000 compounds, 0.02% hits; AID 602332; active means well fitted activation curve with a large enough effect; inconclusive means small, poorly fitted or top-dose-only effect; inactive means no such curve, though single readings can be large or run the other way; further: potency means the concentration at half of the fitted maximal effect; series mostly up to about 76 µM; % of control where 0% means no effect; nearly all actives have a fitted effect of over 35% in size
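Stably transfected U87-MG glioma cells carrying a GRP78-based luciferase sensor; 16 h compound incubation. Luminescence end-point read 10 min after Bright-Glo addition at room temperature.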
KCNH2 WT inh – blocks the wildtype human KCNH2 potassium channel; Q12809; U2OS, BacMam KCNH2, thallium flux FluxOr; active compounds read low; activity change, % at 1.84 µM; 340,000 compounds, 0.37% hits; AID 720551;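 active means maximum activity change below -70%; inconclusive means maximum activity change between -70% and -50%; inactive means maximum activity change above -50%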; further: on the % scale 0 is the no-effect control and ±100 the full control effect
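U2OS cells transduced with wild-type KCNH2 virus are loaded with FluxOr dye for 45 min, and thallium flux is measured in kinetic reads before and after stimulation buffer. Rate constants are normalized to DMSO controls.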
TRPML1 inh – human mucolipin-1 channel inhibition. TRPML1-inducible cells, Ca2+ dye fluorescence, FDSS; active compounds read low; inhibition of EC80 agonist-evoked calcium signal. activity change, negative = inhibition, % (concentration not given with the values). 390,000 compounds, 0.02% hits. AID 624415; in the data active means activity change below about -50%; inconclusive means between about -30% and that limit;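 further: stimulus is agonist 54-4 at its EC80 concentration; on the % scale 0 is the no-effect control and ±100 the full control effect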
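Tet-induced TRPML1-DL cells loaded with Ca8 no-wash calcium dye were read kinetically on FDSS. Compound addition was followed by EC80 agonist 54-4 (4 uM final); inhibition was read over 110 s.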
KCNH2 3.1 block – blocks the human KCNH2 3.1 channel isoform. U2OS KCNH2 3.1, thallium flux FluxOr; active compounds read low. activity change, % (tested at about 1.8 µM). 340,000 compounds, 0.95% hits;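 active means maximum activity change below -70%; inconclusive means maximum activity change from -70% to -50%; inactive means maximum activity change above -50%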;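 further: thallium influx rate constant from kinetic fluorescence after stimulation buffer; on the % scale 0 is the no-effect control and ±100 the full control effect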
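Thallium flux via FluxOr fluorescence (Red40 quencher, 45 min loading) in U2OS cells virally expressing the KCNH2 3.1 isoform (1.77 x 10^8 /mL virus, overnight at 37 C). Rate constants from 2-min kinetic reads post-stimulation, normalised to positive and negative controls.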
Numbers without * were called inactive; ? = inconclusive; · = not tested or not shown. Sampled rows, rich in hits. Any-hit rate of the full collection: about 1%.

SMILES	TRPML1 ag	TSG101-PTAP inh	Glioma ERSR ind	KCNH2 WT inh	TRPML1 inh	KCNH2 3.1 block
O=C(Nc1ccc(CN2CCOCC2)cc1)c1ccc(Br)cc1	1	-4%	2%	23	37	-48
Cc1cc(N2CCN(c3ccc([N+](=O)[O-])c4cccnc34)CC2)c2ccccc2n1	-2	14%	-2%	-108*	-5	-103*
Cc1cc(OCc2cccc(Cl)c2)c(C)cc1CN1CCOCC1	0	-2%	6%	8	83	-71*
COc1ccc(S(=O)(=O)Nc2cc3c(C(C)=O)c(C)oc3c3ccccc23)cc1	62*	-1%	-5%	-10	-14	-8
CCOC(=O)C1(Cc2ccccc2)CCN(Cc2cccn2-c2nccs2)CC1	2	-3%	-5%	-1	24	-3
S=C1NC[C@H](Cc2ccccc2)N1CCCCC1CCCCC1	-1	-2%	5%	2	0	0
Cc1ncc(C[n+]2csc(CCOC(=O)CC34CC5CC(CC(C5)C3)C4)c2C)c(N)n1	-1	0%	-4%	5	13	-127*
C#Cc1ccc(CN2CCC(Oc3cc(C(=O)NC4CC4)ccc3OC)CC2)cc1	0	-1%	-3%	-99*	-6	-103*
O=C(Cc1ccccc1)NNC(=O)c1ccc(NC(=O)c2ccccc2)cc1	2	-2%	-4%	3	-24	9
COc1ccc(CN2C(=S)NC(C)(C)CC2(C)O)cc1 (stereo not drawn)	0	0%	1%	-142*	5	16
OC1(c2cccnc2)CCN(Cc2ccc3c(c2)CN(Cc2cc(F)ccc2F)CCO3)CC1	·	·	-2%	·	·	·
O=C(NC(=S)NCc1ccccc1)c1cccnc1	-1	-1%	-1%	-78*	-7	26
COc1cc(CCC(=O)OCC(=O)c2ccc[nH]2)cc(OC)c1OC	0	-2%	-3%	-94*	-28	-2
Cc1ccccc1C(=O)NC1CCN(CC(=O)N2CCCCC2C)CC1 (stereo not drawn)	0	0%	1%	-81*	-6	-6
COc1ccc(N2C(=O)[C@@H]3C[C@H]2CN3Cc2cccn2-c2ccccn2)cc1Cl	·	·	-2%	·	·	·
Cc1ccc(C(c2nnnn2C(C)(C)C)N(Cc2ccco2)Cc2cccs2)cc1 (stereo not drawn)	60*	1%	-2%	0	-9	-16
COc1ccccc1NC(=O)CSCc1ccc([N+](=O)[O-])cc1	1	-1%	2%	-149*	9	-199*
COc1ccc(CCN(C)C2CCCN(S(C)(=O)=O)C2)cc1OC (stereo not drawn)	0	0%	0%	8	-18	-11
O=C(Nc1ccc(CN2CCOCC2)cc1)c1ccc(-c2ccc(Br)cc2)o1	1	-9%	-1%	12	22	-103*
CN(Cc1cccs1)C(=O)COc1cccc(-n2cnnn2)c1	2	-12%	-7%	-78*	-7	-15
CC(=O)c1ccc(S(=O)(=O)N2CCCC(N(C)CCc3ccccc3)C2)cc1 (stereo not drawn)	0	-7%	-1%	?	-9	-94*
COc1ccc2c(c1)-c1nc(-n3ncc(C(=O)N(C)CCO)c3C3CC3)ncc1CC2	·	·	2%	·	·	·
NC(=O)CC(NC(=O)Cc1ccc(Cl)cc1)c1ccc(NCC2CC2)c([N+](=O)[O-])c1 (stereo not drawn)	0	4%	-2%	-194*	-11	-42
O=C(Nc1cc(C(F)(F)F)ccc1-n1cncn1)c1cn2ccccc2n1	-1	-5%	-4%	-152*	-9	-207*
CCOc1cccc(N2CCN(CCNC(=O)Nc3ccc(C)cc3)CC2)c1C	0	-3%	-2%	6	3	-93*
SMILES	TRPML1 ag	TSG101-PTAP inh	Glioma ERSR ind	KCNH2 WT inh	TRPML1 inh	KCNH2 3.1 block
COc1ccc(C)cc1S(=O)(=O)NCCC1=CCCCC1	1	-3%	-4%	-257*	-4	2
Cc1ccc(OCCN2CCN(c3ncnc4sc(C)c(C)c34)CC2)cc1	2	-1%	-3%	-3	-4	-79*
O=C(CCCn1c(=S)[nH]c2cc3c(cc2c1=O)OCO3)NCCc1ccc(Cl)cc1	0	·	1%	6	5	6
COc1cc(CN2CCC(Cc3ccccc3)CC2)c([N+](=O)[O-])cc1OC	-1	-4%	-4%	11	5	-14
COc1ccc(NC(=O)Nc2cn(CC(C)C)c(=O)c3ccccc23)c(OC)c1	2	·	-1%	·	8	·
COc1ccc(N2CCN(C3CCCCC3NS(=O)(=O)c3ccc(Cl)cc3)CC2)cc1 (stereo not drawn)	63*	1%	-3%	-18	-17	-19
COc1cccc(C2C(C#N)=C(N)OC(C(C)(C)C)=C2C#N)c1 (stereo not drawn)	-1	-3%	-5%	-4	13	-189*
CC(C)C(=O)Nc1ccc(C(=O)NNC(=O)CCc2ccccc2)cc1	0	0%	6%	-17	11	-76*
COc1ccc(F)c(CN2CCC3(CCC(CNC(=O)c4cc(C)nn4C)O3)CC2)c1 (stereo not drawn)	·	·	0%	·	·	·
CC(=O)c1ccc(-c2ccc3c4c(ccc3c2)OC(CNC(=O)[C@@H]2CCCN2C(C)=O)C4)s1 (stereo partly drawn)	·	·	3%	·	·	·
COCCN1CCN(C(=O)c2cnn(-c3ncc4c(n3)-c3ccc(OC)cc3CC4)c2C2CC2)CC1	·	·	2%	·	·	·
Cc1ccc(-c2nc3ccccc3[nH]2)cc1NC(=O)COc1ccccc1[N+](=O)[O-]	0	·	-8%	·	2	·
CNc1ccccc1C(=O)OCC(=O)c1ccccc1	0	-4%	1%	4	-2	-8
COc1ccc2cc(CN(C(=O)c3cc(C)nn3C)C3CC3)c(-c3ccc(Cl)cc3)nc2c1	·	·	0%	·	·	·
CN(C)C=Nc1c(Br)cc(Br)c2nonc12	62*	?	-5%	-11	-6	-17
COc1cc(C(=O)N/N=C/c2ccc(OC)c(CN3CCN(c4ccc(F)cc4)CC3)c2)ccc1O	1	-13%	-5%	·	-12	-105*
CN1CCN(C(c2ccccc2)c2ccccc2)CC1	-1	0%	-3%	1	-1	7
O=C1c2ccccc2C(=O)N1CSc1nnc(Nc2ccccc2)s1	-1	0%	0%	-1	6	-105*
CC(=O)c1ccc(Oc2cc(C)nc(N3CCOCC3)n2)cc1	-1	0%	0%	-2	1	-136*
Cn1cc(CN2CCC(C3(c4ccccn4)NC(=O)N(CC4CCCO4)C3=O)CC2)c2ccccc21 (stereo not drawn)	·	·	1%	·	·	·
CCn1nc(C)c(CN2CCC(C(=O)Nc3cccc(-c4cccc(F)c4)c3)CC2)c1C	13	0%	-4%	?	21	-78*
CCn1c(-c2cccnc2)nc2cc(NC(=O)COC)cc(C(=O)N3CC[C@@H]4CCCC[C@H]4C3)c21	·	·	-3%	·	·	·
Cc1c(CN2CCOc3c(O)cc(-c4nc5ccccc5s4)cc3C2)cnn1C	·	·	0%	·	·	·
O=C(Nc1ccccc1Cl)c1ccccc1Cl	1	0%	3%	0	21	2
